Laboratory results taken from PubChem BioAssay AID652154 (Broad Institute, 2013).
Several values for one entry are separate records, joined by “and”; a condition that tells them apart may be missing. Equal values may be shown once. In all, about 360,000 compounds went through this assay and about 4,200 (1.2%) were called active. The full list was thinned out, with actives kept by preference. Unmarked numbers belong to inactive results.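 The calls were made as follows: active = mean replicate inhibition at least 60% with every replicate also reaching 60%; inconclusive = only one of the two criteria is met; inactive = mean below 60% and not all replicates reaching 60%.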

Test: PAX8 transcriptional activity inhibition in RMG-I – RMG-I cells, luciferase, single concentration, primary screen (AID 652154);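 also: luciferase light reporting Pax8 driven TPO promoter activity; plate controls were median of neutral control wells for no effect and mitoxantrone controls for full effect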
Details: RMG-I TPO-luciferase reporter, SteadyGlo, 24 h; at 12.6 µM; stronger effect = higher value

Compound	inhibition
CO[C@H]1CN(C)C(=O)c2cc(NC(=O)c3ccc4c(c3)OCO4)ccc2OC[C@@H](C)N(CCC(F)(F)F)C[C@H]1C	-3.09%
COc1ccccc1C1C2=C(COC2=O)Nc2cc3c(cc21)OCO3 (stereo unspecified)	85.6% (active)
CN(C)CC#Cc1ccc([C@H]2[C@@H](CO)N(C(=O)C3CCC3)[C@H]2C#N)cc1	3.44%
Cc1ccc(S(=O)(=O)Nc2cccc3c2O[C@H](CN(C)CC2CCCCC2)[C@H](C)CN([C@H](C)CO)C3=O)cc1	-4.8%
O=S(=O)(c1ccccc1)N1C[C@@H]2[C@H](c3ccccc31)[C@H](CO)N2Cc1ccccn1	19.7%
O=C(c1cccnc1)N1CC2(C1)[C@@H](c1ccccc1)[C@H](CO)N2C(=O)C1CCC1	-5.13%
C[C@@H]1CN([C@@H](C)CO)C(=O)c2cc(NC(=O)Nc3ccc(C(F)(F)F)cc3)ccc2O[C@@H](C)CCCCO[C@H]1CN(C)C(=O)c1ccccc1	84.4% (active)
O=C(Nc1ccccc1)N1CCCCN2[C@H](CO)[C@@H](c3ccc(C#Cc4ccccn4)cc3)[C@H]2C1	10.2%
Cc1ccc(C(=O)N2CCN(S(=O)(=O)N3CCOCC3)CC2)cc1	-3.97%
COc1ccccc1/C=C1\SC(=O)N(CCC(=O)N(C)C2CCS(=O)(=O)C2)C1=O (stereo unspecified)	-11.6%
CCOCc1nnc(NC(=O)CCS(=O)(=O)Cc2ccccc2)s1	50.3%
O=C1OCC2=C1C(c1ccc(Cl)cc1)c1cc3c(cc1O2)OCO3 (stereo unspecified)	11%
O=C(CCl)Nc1cccc(CP(=O)(c2ccccc2)c2ccccc2)c1	18.2%
Cc1ccc(S(=O)(=O)Nc2ccc3c(c2)C(=O)N([C@H](C)CO)C[C@@H](C)[C@H](CN(C)Cc2ccccc2)OCCCC[C@H](C)O3)cc1	45.2%
COc1ccc(CNC(=O)CN2C(=O)c3ccccc3S2(=O)=O)cc1	75.6% (active)
C[C@H](CO)N1C[C@H](C)[C@H](CN(C)CC2CCCCC2)OCCCC[C@H](C)Oc2ccc(NS(=O)(=O)c3ccc(F)cc3)cc2C1=O	52.9%
COc1cccc2sc(N(CCCN(C)C)C(=O)CCS(=O)(=O)c3ccccc3)nc12	97.8% (active)
CO[C@H]1CN(C)C(=O)c2ccc(NC(=O)c3ccno3)cc2OC[C@@H](C)N(S(C)(=O)=O)C[C@H]1C	-22.4%
COc1cccc(-n2c(=S)[nH]c3c(oc4ccccc43)c2=O)c1	3.59%
O=C(Nc1cccc(NC(=O)c2ccccc2[N+](=O)[O-])c1)c1ccccc1Cl	-26.3%
C/C=C/c1ccc(C2[C@H]3CNC[C@@H]2N3C(=O)Nc2cc(F)ccc2F)cc1 (stereo partly specified)	-0.3%
CC1CCN(c2nc3c(c(=O)[nH]c(=O)n3C)n2CCCc2ccccc2)CC1	-19.2%
CC(C)NC(=O)Nc1ccc2c(c1)C(=O)N([C@@H](C)CO)C[C@@H](C)[C@H](CN(C)C(=O)Cc1ccccc1)OCCCC[C@H](C)O2	4.73%

Compound	inhibition
COc1ccc(NC(=O)N(C)C[C@H]2Oc3ccc(NS(=O)(=O)c4ccc(C)cc4)cc3C(=O)N([C@@H](C)CO)C[C@H]2C)cc1	2.38%
CCC(=O)N(C)C[C@H]1[C@H](c2ccc(C3=CCCCC3)cc2)[C@@H](CO)N1C(C)=O	-0.343%
COc1ccc(C#Cc2ccc([C@H]3[C@@H](CO)N4CCCCN(C(=O)Nc5ccccc5)C[C@H]34)cc2)cc1	85.6% (active)
COc1ccc(S(=O)(=O)Nc2cccc3c2O[C@@H](CN(C)C(=O)Nc2ccccc2)[C@@H](C)CN([C@H](C)CO)C3=O)cc1	11%
COC(=O)C(CC#Cc1ccc2c(c1)[C@]1(C(=O)N2)[C@H](c2ccc(O)cc2)N2[C@H](c3ccccc3)[C@H](c3ccccc3)OC(=O)[C@H]2[C@@H]1C(=O)NC[C@H](O)c1ccccc1)C(=O)OC	-24.8%
O=C(C[C@H]1C=C[C@H](NC(=O)CC2CC2)[C@H](CO)O1)NCc1ccc(Cl)cc1	0.511%
CC(C)NC(=O)Nc1ccc2c(c1)C(=O)N([C@H](C)CO)C[C@H](C)[C@@H](CN(C)Cc1ccc(C(F)(F)F)cc1)OCCCC[C@@H](C)O2	-13.6% and 26.1%
COc1ccccc1NC(=O)N[C@H]1C=C[C@@H](CC(=O)N[C@@H](C)c2ccccc2)O[C@@H]1CO	4.41%
CN(C)CCNC(=O)c1cccc(-c2cnc3c(NC=O)cc(-c4cccc(C(F)(F)F)c4)cn23)c1	109% (active)
O=C(C[C@H]1C[C@H]2c3cc(NC(=O)C4CCC4)ccc3O[C@H]2[C@@H](CO)O1)NCc1ccc(Cl)cc1	-5.09%
CN(C)CC#Cc1ccc([C@@H]2[C@H](CO)N3CCCCN(C(=O)Nc4ccc(F)cc4)C[C@@H]23)cc1	92.8% (active)
CN(O)C(=S)c1ccccc1	82% (active)
Cc1ccc(C(=O)C(=S)N2CCOCC2)cc1	67.2% (active)
O=C(C1CCCC1)N1CC(=O)N2[C@H](CO)[C@H](c3ccc(Br)cc3)[C@H]2C1	-9.22%
O=C(CCCCCn1c(=S)[nH]c2cc3c(cc2c1=O)OCO3)N1CCN(c2ccc(F)cc2)CC1	3.47%
COc1cccc(S(=O)(=O)N[C@@H]2CC[C@H](CCNC(=O)Cc3ccncc3)O[C@@H]2CO)c1	-23.7%
C[C@H](NC(=O)C[C@@H]1CC[C@@H](NC(=O)Cc2ccccn2)[C@@H](CO)O1)c1ccccc1	26%
CC(=O)N1[C@@H](CO)[C@@H](c2ccccc2)[C@@H]1CN(C)C(=O)CN1CCOCC1	12.7%
CN(C)C(=O)c1ccc(-c2ccc(C3[C@@H]4CN(C(=O)Nc5ccccc5)C[C@H]3N4)cc2)cc1 (stereo partly specified)	5.13%
CCCCCc1c(-c2cccc(Br)c2)ncn1CCc1ccccc1OC	9.05%
COc1cc(OC)cc(C(=O)N[C@H](C(=O)NNC(=O)c2ccc(Br)cc2)C(C)C)c1	18.6%
C[C@@H]1CN([C@H](C)CO)S(=O)(=O)c2ccc(C#Cc3ccccc3F)cc2O[C@@H]1CN(C)C(=O)c1ccc2c(c1)OCO2	73.7% (active)
